# SRC1 inh – inhibitors of human steroid receptor coactivator 1 (SRC1). Q15788. HEK293 GAL4-SRC1 luciferase reporter, luminescence. inhibition, % at 3.6 µM. 360,000 tested, 0.12% active;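 active = inhibition above the campaign mean plus 3 SD, with each screening campaign given its own cutoff, cut at about 60% in these data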
# NR5A2 inv ag – inverse agonists of human LRH-1 (NR5A2); inhibition, % at 3.6 µM; 360,000 tested, 0.13% active; HEK293T StAR-luciferase reporter, LRH-1 transfected, 24 h;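 active = inhibition above the mean inhibition of all tested compounds plus 3 SD, cut at about 73% in these data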
# GalR3 antagonist – human GalR3 antagonism; O60755; HEK293 GalR3-CNG cAMP membrane potential fluorescence; galR3 body fused to GalR1 C-terminus; inhibition, % at 3 µM; 360,000 tested, 0.44% active; AID 651719;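 active = inhibition above the screen-wide average plus 3 SD, cut at about 13% in these data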;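 note: forskolin and galanin both at EC90 stimulate the cells; cAMP rise reported by CNG channel membrane potential dye signal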
# Target sequence (O60755 1-299 limits assumed): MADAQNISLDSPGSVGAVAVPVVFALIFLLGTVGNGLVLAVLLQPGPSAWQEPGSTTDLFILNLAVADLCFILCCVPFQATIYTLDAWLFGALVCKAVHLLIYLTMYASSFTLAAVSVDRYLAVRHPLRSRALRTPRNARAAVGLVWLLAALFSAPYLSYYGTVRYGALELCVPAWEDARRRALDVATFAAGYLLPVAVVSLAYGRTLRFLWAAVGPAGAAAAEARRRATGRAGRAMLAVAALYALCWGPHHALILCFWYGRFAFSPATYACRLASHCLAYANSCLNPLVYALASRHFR
# NR2F2 inh – blocks human COUP-TFII nuclear receptor; AID 686940; 370,000 tested, 0.7% active; P24468; HEK293T NGFI-A luciferase reporter, luminescence; inhibition, % at 8.6 µM;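 active = inhibition above a per-plate cutoff, mean inhibition of test wells between control levels plus 3 SD, cut at about 38% in these data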;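 note: cells cotransfected with COUP-TFII expression vector driving the NGFI-A reporter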
# SRC2 inh – human SRC2 (NCOA2) inhibition; Q15596; HEK293 GAL4-SRC2 luciferase reporter, luminescence; inhibition, % at 9 µM; 370,000 tested, 0.17% active;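 active = inhibition above the mean inhibition of all tested compounds plus 3 SD, set per campaign, cut at about 52% in these data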
# NCOA3 inh – inhibitors of human steroid receptor coactivator 3 (SRC3); Q9Y6Q9; HEK293 GAL4-SRC3 luciferase reporter, luminescence; AID 588352; inhibition, % at 3.6 µM; 360,000 tested, 0.17% active;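 active = inhibition above a per-campaign cutoff, the mean of all compounds plus 3 SD, cut at about 60% in these data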;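 note: higher means less SRC3-driven luciferase light from the GAL4 reporter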
# GalR3 conf – GalR3 (human) antagonism, confirmation | shares compounds with GalR3 antagonist | HEK293 GalR3 CNG cAMP biosensor, membrane potential fluorescence; galR3 fused to GalR1 carboxy tail; challenged with forskolin and galanin at EC90 | inhibition, % at 3 µM | 1,600 tested, 59% active;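 active = inhibition above the primary screen's cutoff, the mean inhibition of all screened compounds plus 3 SD, cut at about 13% in these data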
# CNG parental – parental cell agonism counter-screen for GalR3 antagonists | shares compounds with GalR3 antagonist | HEK293-CNG parental cells, cAMP membrane potential fluorescence; normalised: DMSO wells 0%, forskolin wells 100% | activation, % at 3 µM | 1,600 tested, 10% active | AID 652268; in the data active = activation above about 1.3%
# Hits are given with their value; 0 = inactive; - = no result given. Shown are actives, neighbours in structure and some others; about 1.1% of the full set was active somewhere.
SMILES,SRC1 inh,NR5A2 inv ag,GalR3 antagonist,NR2F2 inh,SRC2 inh,NCOA3 inh,GalR3 conf,CNG parental
Cc1ccc(CNC(=O)O[C@H]2CC[C@@]34CCCN3C(=O)CCC[C@H]4[C@H]2C)cc1,-,-,-,0,-,-,-,-
O=[N+]([O-])c1ccc(NC(=S)N/C(=N/CS(=O)(=O)c2ccccc2)c2ccccc2)cc1,0,0,12.9,0,0,0,0,0
COc1cc(/C=C2\SC(c3ccc(C)cc3)=NC2=O)ccc1O,0,0,17,0,0,0,0,0
N#Cc1c(N)nc(SCc2ccccn2)c(C#N)c1-c1cccs1,0,0,74.8,0,0,0,49.0,2.5
COc1ccccc1Nc1ccc(NC(=O)c2cccc([N+](=O)[O-])c2C)cc1,0,0,14,0,0,0,0,0
CN(C)c1ccc(/C=N/NC(=O)CN(c2ccccc2Cl)S(C)(=O)=O)cc1Br,0,0,14,0,0,0,18,0
CN(C)S(=O)(=O)c1cccc(C(=O)N/N=C\c2cccc(C#N)c2)c1,-,-,-,0,0,-,-,-
COc1cccc(-c2ccc(-c3noc(-c4cccs4)n3)c(OC)n2)c1,0,0,14.9,0,0,0,13.3,0
CCCCNC(=S)Nc1cccc2cnccc12,0,0,0,0,0,0,-,-
Cc1ccc(CNC(=O)c2ccc(CNc3c(N4CCCC4)c(=O)c3=O)cc2)cc1,0,0,13,0,0,0,0,0
Cc1onc(-c2ccccc2Cl)c1C(=O)NNC(=O)c1cccc(F)c1,0,0,13,0,0,0,15,0
CC(=O)N1CCC2(CC1)C(C#N)=C(N)Oc1n[nH]c(C(F)(F)F)c12,0,0,-,0,0,0,0,0
O=S(=O)(CC1NCc2ccccc21)NCCc1ccccc1 (configuration not stated),-,-,-,0,0,-,-,-
COc1ccc(OC)c(/C=C/c2ccc3cccc(O)c3n2)c1,0,0,0,0,0,0,-,-
CCOc1ccc(C2C(C(=O)c3ccc(C)o3)=C(O)C(=O)N2c2nc(C)c(C(=O)OC)s2)cc1 (configuration not stated),0,0,13.2,0,0,0,15.2,0
O=C1c2ccccc2C(=O)N1CCC#Cc1ccc2cc(CCO)oc(=O)c2c1,0,0,13,0,0,0,0,0
COc1ccc(NC(=O)c2cc(S(=O)(=O)N3CCCCC3)ccc2OC)cc1,0,0,0,0,0,0,-,-
CCNC(=S)NNC(=O)CSc1nnc(-c2ccccc2)n1-c1ccc(Cl)cc1,-,-,-,0,0,-,-,-
C#CC(C)OC(=O)C(C)NC(=O)c1ccccc1 (configuration not stated),0,0,-,0,0,0,14,0
COc1ccc(CCNC(=O)Cn2ncc3c2-c2cc(C)ccc2OC3)cc1,-,-,-,0,0,-,-,-
COn1c(SCc2cccnc2)nc2ccccc2c1=O,0,0,-,0,0,0,0,0
O=C(N/N=C/c1sc(N2CCOCC2)nc1-c1ccccc1)c1ccc(O)cc1,0,0,0,0,0,0,-,-
COC(=O)C(C)Sc1nc2c(c(=O)[nH]c(=O)n2C)n1CCC(C)C (configuration not stated),0,0,55,0,0,0,13,0
Cc1cc(C(=O)COC(=O)c2ccc(O)cc2)c(C)n1CC1CCCO1 (configuration not stated),0,0,0,0,0,0,-,-
Cc1cccc(NC(=O)C2CCCN2S(=O)(=O)c2cccc3cccnc23)c1C (configuration not stated),-,-,-,0,0,-,-,-
SMILES,SRC1 inh,NR5A2 inv ag,GalR3 antagonist,NR2F2 inh,SRC2 inh,NCOA3 inh,GalR3 conf,CNG parental
CCC(=O)Nc1cccc(-c2cn3cccc(C)c3n2)c1,0,0,13,0,0,0,0,0
CC(=O)c1c(C)[nH]c(C(=O)OCC(=O)Nc2cc(Cl)ccc2[N+](=O)[O-])c1C,0,0,93,0,0,0,50,0
COc1cccc2[nH]c3c(N4CCC5(CC4)OCCO5)ncnc3c12,0,0,0,0,0,0,-,-
COC(=O)[C@H]1C[C@@]2(N3CCCCC3)c3ccccc3N(S(=O)(=O)c3ccccc3)[C@H]2N1,-,-,-,0,0,-,-,-
Cc1cc(NC(=O)CCS(=O)(=O)c2nc(-c3ccccc3)cc(C(F)(F)F)n2)no1,0,0,0,0,0,0,-,-
Cc1ccc(CNC(=O)c2nc3nc(C)cc(C)n3n2)cc1,0,0,0,0,0,0,-,-
CCOc1cc(C2C3=C(CC(C)(C)CC3=O)Nc3n[nH]c(C)c32)ccc1O (configuration not stated),0,0,31,0,0,0,40,0
COc1ccc(CN2CCC(CO)(Cc3cccc(C(F)(F)F)c3)CC2)cc1Cn1cccn1,0,0,16.3,0,0,0,0,3.9
CNC[C@H]1Oc2ccc(NC(=O)Nc3ccc4c(c3)OCO4)cc2C(=O)N([C@H](C)CO)C[C@@H]1C,0,0,15,0,0,0,0,0
COc1ccc2sc3cccc(NCCN(C)C)c3c(=O)c2c1,0,0,0,0,0,0,-,-
O=C(CSc1nnc(-c2ccco2)c(-c2ccco2)n1)c1ccccc1,0,0,12.7,0,0,0,0,0
CC(=O)Nc1ccc(-c2csc(NC(=O)C3CC(=O)N(c4ccc5c(c4)OCCO5)C3)n2)cc1 (configuration not stated),0,0,14.5,0,0,0,0,0
Cc1ccc2nc(NCC(=O)O)nc(-c3ccccc3)c2c1,0,0,0,0,0,0,-,-
COc1ccccc1-c1cc(C(F)(F)F)nc(S(=O)(=O)CCCC(=O)Nc2cc(C)on2)n1,0,0,0,0,0,0,-,-
COCCCNC(=O)C(=O)Nc1ccc2c(c1)N(S(=O)(=O)c1cccs1)CCC2,0,0,16,0,0,0,0,2.1
C=CCN1[C@H](CC(C)C)COc2cc(N3CCSCC3)ccc2S1(=O)=O,-,-,-,0,0,-,-,-
COCCN(Cc1cc2cc(C)ccc2[nH]c1=O)S(=O)(=O)c1ccc(Cl)cc1,0,0,73,0,0,0,0,0
CCOC(=O)c1ccc(NC(=O)Nc2nc3ccccc3s2)cc1,0,0,0,0,0,0,-,-
C#Cc1ccc([C@H]2C=C(C(=O)NCc3ccccc3)O[C@@H](OCC)[C@@H]2CCCO)cc1,0,0,0,0,0,0,-,-
Cc1cc(/C=C(\C#N)C(=O)NCc2ccco2)c(C)n1-c1ccc(C(=O)O)cc1,0,0,-,0,0,0,0,0
